Screens deposited in PubChem BioAssay by The Scripps Research Institute Molecular Screening Center.
HGIII-sPLA2 inh: human group III sPLA2 inhibitors, primary screen, biochemical, QFRET, BODIPY PC-A2 liposome substrate; Group 3 secretory phospholipase A2 (Homo sapiens), Q9NZ20; QFRET BODIPY PC-A2 liposome hydrolysis, fluorescence; inhibition, % at 12.2 µM; hit rate 0.56% among 370,000;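 active = inhibition above mean plus 3 SD of compounds lying within the high and low control bounds, cut at about 19% in these data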
Target sequence (Q9NZ20 whole entry, looked up): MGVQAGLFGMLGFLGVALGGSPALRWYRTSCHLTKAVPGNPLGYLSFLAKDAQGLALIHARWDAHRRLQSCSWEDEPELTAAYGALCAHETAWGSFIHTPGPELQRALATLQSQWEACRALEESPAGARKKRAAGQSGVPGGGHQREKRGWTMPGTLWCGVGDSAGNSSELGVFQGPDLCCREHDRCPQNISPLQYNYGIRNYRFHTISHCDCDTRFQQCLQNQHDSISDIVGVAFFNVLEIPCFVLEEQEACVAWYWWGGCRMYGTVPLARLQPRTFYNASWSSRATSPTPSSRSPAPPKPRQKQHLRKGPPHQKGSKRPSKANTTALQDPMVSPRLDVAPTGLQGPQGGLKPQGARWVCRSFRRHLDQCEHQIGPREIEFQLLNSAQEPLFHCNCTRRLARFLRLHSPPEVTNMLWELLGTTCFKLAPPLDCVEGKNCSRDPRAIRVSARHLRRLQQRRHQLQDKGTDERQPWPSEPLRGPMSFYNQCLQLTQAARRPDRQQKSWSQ
PLC-gamma1 inh: PLC-gamma1 enzyme inhibitors, primary screen, biochemical, fluorescence, purified enzyme; hit rate 0.84% among 370,000; inhibition, % at 12.2 µM; fluorogenic substrate; in the data active = inhibition above about 9.5%
PLCb3 inh: human PLC-beta3 inhibitors, primary screen, biochemical, fluorescence. Purified PLC-beta3, fluorogenic substrate. inhibition, % at 12.2 µM. hit rate 0.18% among 370,000. AID 720704, 2013
DAGLB inh: DAGLB lipase inhibitors, primary screen, biochemical, fluorescence, HTS | Diacylglycerol lipase-beta (Homo sapiens), Q8NCG7 | HEK293T DAGLB membrane lysate, EnzChek fluorogenic substrate | inhibition, % at 5.17 µM | hit rate 0.059% among 340,000 | AID 504411, 2011; in the data active = inhibition above about 34%
PLCgamma1 ctr: PLC-gamma1 enzyme inhibitors, counter-screen for PLC-beta3 inhibitor project, biochemical, fluorescence. shares compounds with PLC-gamma1 inh. purified PLC-gamma1, fluorogenic substrate. inhibition, % at 12.3 µM. hit rate 3.1% among 3,300. AID 743258, 2014; in the data active = inhibition above about 9.5%
PLCb3 confirm: PLC-beta3 inhibitor confirmation, biochemical, fluorescence, purified enzyme; hit rate 1% among 3,300; shares compounds with PLC-gamma1 inh; fluorogenic substrate fluorescence; inhibition, % at 12.3 µM
A number is an active result; 0 = inactive; - = not tested or not shown. This is a sample that favours compounds with a hit; in the whole collection about 1.5% have one here. Cut-off read from the data, not from the text of the source, unless noted: active = inhibition above about 11%; inactive = the rest.

SMILES	HGIII-sPLA2 inh	PLC-gamma1 inh	PLCb3 inh	DAGLB inh	PLCgamma1 ctr	PLCb3 confirm
COc1ccc(Cl)cc1NC(=O)c1cccc([N+](=O)[O-])c1O	0	10.0	0	0	0	0
CCCCn1c(-c2nonc2NC(=O)c2ccccc2Cl)nc2ccccc21	0	12	0	0	0	0
Nc1n[nH]c(N)c1N=Nc1cccc(F)c1	0	0	0	0	-	-
Nc1nc2n[nH]nc2c(=O)[nH]1	0	0	0	0	-	-
O=C(CN1CCCC1)Nc1ccc(F)cc1	0	0	0	0	-	-
CCn1c(SCC(=O)c2ccccc2)nc2c(c1=O)SC(C)C2 (stereo not drawn)	0	11.5	0	0	0	0
CN(C)C(CNC(=O)c1cc(S(=O)(=O)N(C)c2ccccc2)ccc1Cl)c1ccccc1 (stereo not drawn)	0	0	0	0	-	-
COc1ccc(CCNC(=O)CSc2ncn[nH]2)cc1	0	10.4	0	0	0	0
Cc1cc(C(=O)NNC(=S)NCC(C)C)cs1	0	0	13.4	0	0	13.9
CCn1c(SCC(=O)Nc2ccc(C(C)=O)cc2)nc2nc3c(cc2c1=O)CCCC3	0	9.7	0	0	0	0
Cc1ccc(NC(=O)COC(=O)CN2C(=O)C3CCCCC3C2=O)cc1S(=O)(=O)N1CCOCC1 (stereo not drawn)	0	0	0	0	-	-
Cc1cc(N2CCN(C(=O)Oc3ccc(-c4ccccc4)cn3)CC2)c2ccccc2n1	0	12	0	-	0	0
O=C(NCCc1ccccc1)OCc1cn(Cc2ccc(F)c(F)c2)nn1	0	0	0	-	-	-
C=CCN1C(=O)[C@@H](CC(=O)N2CCN(C(=O)OCC)CC2)[C@]2(C(=O)OC)CCCCC=C12	0	0	0	-	-	-
CC(C)CNC(=O)OCc1cn(Cc2cccc(Cl)c2)nn1	0	0	0	-	-	-
CCN(CC)S(=O)(=O)c1ccc(N2CCOCC2)c(NS(=O)(=O)c2cc(C(C)(C)C)ccc2C)c1	0	11.6	0	0	0	0
CCC(=O)N(Cc1cc(=O)[nH]c2ccccc12)c1ccccc1OC	0	12	0	0	0	0
C=C(C)COc1ccc(-c2nc(N)nc(C(F)(F)F)c2-c2ccc(OC)cc2)c(O)c1	0	0	0	0	-	-
C[C@@H]1[C@H](c2ccccc2)OC(O)([C@H](Cc2ccccc2)NC(=O)OC(C)(C)C)CN1C (stereo partly drawn)	0	0	0	-	-	-
CCC[C@H]1[C@@H](NCc2ccccc2)CC[C@@]23CCCN2C(=O)CCC[C@@H]13	0	0	0	-	-	-
CCOc1ccc(NC(=O)CCNC(=O)Cn2cnc3ccccc3c2=O)cc1	0	9.6	0	0	0	0
O=C(O)c1ccc(NC2=C/C(=N/S(=O)(=O)c3ccccc3)c3ccccc3C2=O)cc1	0	11.3	0	0	18.5	0
COc1cc(/C=N/n2c(-c3cc(-c4ccccc4)n[nH]3)n[nH]c2=S)ccc1OCc1ccccc1	0	0	0	-	-	-
COc1ccc(S(=O)(=O)N(C)CC(=O)NCc2ccccn2)cc1	0	0	0	0	-	-
CCN(CC)C(=O)CC[C@@H]1CC[C@]2(CCCN(S(C)(=O)=O)C2)O1	0	0	0	-	-	-
SMILES	HGIII-sPLA2 inh	PLC-gamma1 inh	PLCb3 inh	DAGLB inh	PLCgamma1 ctr	PLCb3 confirm
C[C@H](CO)N1C[C@H](C)[C@@H](CN(C)S(C)(=O)=O)Oc2c(NC(=O)Nc3ccc(C(F)(F)F)cc3)cccc2C1=O	0	0	12	0	0	0
Cc1nc(NCCOc2ccccc2)sc1C(=O)Nc1ccccc1	0	12.1	0	0	0	0
CCC(=O)N1CCc2cc(S(=O)(=O)CCC(=O)NCCc3ccc(S(N)(=O)=O)cc3)ccc21	0	10.3	0	0	0	0
Cc1onc(-c2ccc(Cl)cc2)c1-c1ccn(S(=O)(=O)c2ccccc2)n1	0	10.2	0	-	0	0
CC1CCCCN1C(=O)CSc1nc2ccccc2n1CC(=O)N1CCc2ccccc21 (stereo not drawn)	0	9.6	0	0	0	0
CCN(CC(=O)Nc1ccccc1C(F)(F)F)C(=O)c1oc2c(Cl)cccc2c1C	0	13	0	0	0	0
Cc1ccc(-c2nc3ncccn3c2NC(=O)c2cccc(C)c2)cc1	0	0	0	-	-	-
Cc1cccc(Oc2ccc(C(=O)NC3CCSC3=O)cn2)c1C (stereo not drawn)	0	0	15	0	0	0
CC(SC(=S)N1CCOCC1)C(=O)O (stereo not drawn)	0	12	0	0	0	0
CCCC(O)(c1ccc(OC)cc1)C(CN1CCOCC1)c1ccc(Cl)cc1 (stereo not drawn)	0	11.4	0	0	0	0
Cc1ccc(CNC(=O)O[C@H]2CC[C@@]34CCCN3C(=O)CCC[C@H]4C2)cc1	0	0	0	-	-	-
COC(=O)[C@]12C[C@H](CC(=O)NCCc3ccccc3OC)C(=O)N(Cc3ccc4c(c3)OCO4)C1=C[C@H](C(C)C)O[C@@H]2C1CC1	0	0	0	-	-	-
Cc1cc(=O)[nH]c(SCC(=O)Nc2ccc(Cl)cc2)n1	0	0	0	-	-	-
Cc1c(-c2ccccc2)nc2ccccc2c1C(=O)NCc1cccs1	0	0	14.3	0	0	0
O=C1CCCN1c1ccc(S(=O)(=O)Oc2cccc(Cl)c2)cc1[N+](=O)[O-]	0	9.6	0	0	0	0
CCC(NC(=O)c1ccc2c(ccn2Cc2cccc(-c3ccccc3C(=O)O)c2)c1)c1ccccc1 (stereo not drawn)	0	0	0	-	-	-
Cc1cccc(C(C#N)c2nc3ccccc3nc2C(F)(F)F)c1 (stereo not drawn)	0	9.8	0	0	0	0
NNC(=O)c1[nH]c2ccc([N+](=O)[O-])cc2c1-c1ccccc1	0	0	0	0	-	-
C/C(=N/NC(=O)c1ccccc1)c1ccc(NC(=O)C(F)(F)F)cc1	0	0	11	0	0	0
N#CCC[C@H]1CC[C@]2(CCCN(C(=O)c3ccc4ccccc4n3)C2)O1	0	0	0	-	-	-
O=C(Nc1ccccc1Cl)c1ccc(-n2cccn2)c([N+](=O)[O-])c1	0	11	0	0	0	0
Cc1cc(C)nc(N/N=C/c2ccccc2OCc2ccc([N+](=O)[O-])cc2)n1	0	13	0	0	0	0
Cc1ccc(CNC[C@@]23CO[C@H](c4ccc(Cl)cc4)N2[C@@H](c2ccc(Cl)cc2)SC3)o1	0	0	0	-	-	-
COC(=O)[C@H]1C[C@]2(C/C=C(\C)CCC=C(C)C)c3ccccc3N[C@H]2N1	0	0	0	-	-	-
O=C(c1ccc(CSc2nc3ccncc3[nH]2)cc1)N1CCCCCC1	0	0	0	0	-	-
